Source: PubChem BioAssay
The source made the active and inactive calls.

What was measured:
[1] = target: Albumin (Bos taurus) (UniProt P02769); test: compounds binding labelled BSA control protein – biochemical, small-molecule microarray, Alexa647 label, 635/667 nm fluorescence, artefact control for SMM control protein annotation, profiling panel (AID 1118); settings: BSA-A647 binding, fluorescence 635 nm, higher = more signal;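 note: score merges 667 nm emission intensity and signal-to-noise per printed compound spot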
Sequence of Albumin (Bos taurus) (P02769 whole entry, looked up): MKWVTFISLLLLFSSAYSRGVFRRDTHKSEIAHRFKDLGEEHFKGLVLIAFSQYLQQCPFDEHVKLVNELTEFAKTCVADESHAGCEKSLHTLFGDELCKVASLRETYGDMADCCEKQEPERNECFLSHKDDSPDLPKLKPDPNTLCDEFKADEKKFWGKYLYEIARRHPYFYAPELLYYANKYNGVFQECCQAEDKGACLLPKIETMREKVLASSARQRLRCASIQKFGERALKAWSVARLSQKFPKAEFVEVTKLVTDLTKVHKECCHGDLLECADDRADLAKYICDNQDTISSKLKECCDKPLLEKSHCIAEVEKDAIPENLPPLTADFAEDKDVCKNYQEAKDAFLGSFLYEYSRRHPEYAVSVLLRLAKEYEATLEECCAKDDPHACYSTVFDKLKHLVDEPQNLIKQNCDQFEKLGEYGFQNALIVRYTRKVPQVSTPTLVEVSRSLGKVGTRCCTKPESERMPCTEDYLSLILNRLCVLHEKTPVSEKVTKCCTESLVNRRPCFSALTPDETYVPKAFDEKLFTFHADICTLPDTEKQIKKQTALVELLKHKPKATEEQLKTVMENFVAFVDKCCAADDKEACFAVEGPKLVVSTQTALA

[2] = probe aXIP binding to arrayed compounds – biochemical, NeuroSMM set, 635/667 nm fluorescence, primary screen (AID 1119); settings: small-molecule microarray, higher = more signal, called active from +8 up or from −8 down;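 note: probe is the protein aXip251-270 applied at 1 µg/mL to compound-printed slides; binding of probe to printed compounds measured as 667 nm fluorescence plus signal to noise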
[3] = probe aNOTCH3 binding on compound microarray – biochemical, small-molecule microarray, 635/667 nm fluorescence, primary screen (AID 1120); settings: higher = more signal;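 note: probe is a biotin-tagged antibody raised against NOTCH3 rather than NOTCH3 protein; score merges spot fluorescence near 667 nm with spot signal to noise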
[4] = probe aNOTCH2 binding on compound microarray – biochemical, small-molecule microarray, 635/667 nm fluorescence, primary screen (AID 1121); settings: higher = more signal;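 note: score merges feature fluorescence read at 667 nm with its signal to noise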
[5] = target: Carbonic anhydrase 2 (Homo sapiens) (UniProt P00918); test: compounds binding carbonic anhydrase 2 – biochemical, small-molecule microarray, Alexa647-labelled CAII, profiling panel (AID 1122); settings: CAII-A647 binding fluorescence, higher = more signal
[6] = COS7 lysate on small-molecule microarray, probe aHis, 635 nm (AID 1123); settings: COS7 cell lysate, fluorescence, higher = more signal;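 note: z-score combines 667nm fluorescence intensity with signal-to-noise per printed compound spot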
[7] = probe aLAP1 signal on lysate-treated microarray – cell lysate, small-molecule microarray, COS7 lysate, primary screen (AID 1124); settings: probe aLAP1, fluorescence, higher = more signal;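 note: lysate comes from COS7 cells expressing LAP1 and is applied at 0.3 µg/mL; score merges spot fluorescence near 667 nm with signal-to-noise over triplicate slides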
[8] = system: Sam68 (KHDRBS1); test: compounds binding KHDRBS1 protein – biochemical, small-molecule microarray, 635 nm fluorescence, primary screen (AID 1125); settings: higher = more signal;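 note: score merges 667 nm channel intensity with signal to noise over triplicate slides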
[9] = system: Chordin-like protein 2 (CHRDL2); test: compounds binding chordin-like 2 – biochemical, small-molecule microarray, 635 nm fluorescence, primary screen (AID 1126); settings: fluorescence 635 nm, higher = more signal;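 note: printed compound slides probed with Chrdl2 protein at 4 µg/mL for 1 h at 4 C; score merges 667 nm emission intensity with signal to noise over three replicate slides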
[10] = target: Concanavalin-A (Canavalia ensiformis) (UniProt P02866); test: compounds binding concanavalin A lectin – biochemical, small-molecule microarray, Alexa647 label, 635 nm, artefact control for SMM control protein annotation, primary screen (AID 1127); settings: ConA-A647 binding fluorescence, higher = more signal;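 note: z combines 667 nm emission intensity with signal-to-noise across three replicate slides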
Sequence of Concanavalin-A (Canavalia ensiformis) (P02866 whole entry, looked up): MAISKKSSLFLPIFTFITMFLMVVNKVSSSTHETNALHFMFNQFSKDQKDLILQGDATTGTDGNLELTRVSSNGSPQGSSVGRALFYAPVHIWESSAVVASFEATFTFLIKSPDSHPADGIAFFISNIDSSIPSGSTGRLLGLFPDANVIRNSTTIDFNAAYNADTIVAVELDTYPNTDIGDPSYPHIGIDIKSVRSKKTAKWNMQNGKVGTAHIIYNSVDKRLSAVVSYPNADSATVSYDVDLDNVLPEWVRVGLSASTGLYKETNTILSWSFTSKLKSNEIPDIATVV

[11] = compounds binding Alexa647 anti-His antibody – biochemical, small-molecule microarray, 635 nm fluorescence, artefact control for SMM control protein annotation, primary screen (AID 1128); settings: higher = more signal;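 note: score merges feature fluorescence with signal-to-noise for each printed compound spot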
[12] = system: Human papillomavirus type 1a E7 protein (residues 1-88); test: HPV1a E7 small-molecule binders, primary screen, biochemical, small-molecule microarray, residues 1-88, 635 nm (AID 1129); settings: small-molecule microarray binding, fluorescence 635 nm; higher = more signal
[13] = target: Focal adhesion kinase 1 (Homo sapiens) (UniProt Q05397); test: PTK2 protein binding on printed compound slides – biochemical, small-molecule microarray, 635/667 nm fluorescence, BSA, DTT, primary screen (AID 1130); settings: 635 nm fluorescence, higher = more signal;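 note: composite of spot emission at 667 nm and signal to noise over triplicate slides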
Sequence of Focal adhesion kinase 1 (Homo sapiens) (Q05397 whole entry, looked up): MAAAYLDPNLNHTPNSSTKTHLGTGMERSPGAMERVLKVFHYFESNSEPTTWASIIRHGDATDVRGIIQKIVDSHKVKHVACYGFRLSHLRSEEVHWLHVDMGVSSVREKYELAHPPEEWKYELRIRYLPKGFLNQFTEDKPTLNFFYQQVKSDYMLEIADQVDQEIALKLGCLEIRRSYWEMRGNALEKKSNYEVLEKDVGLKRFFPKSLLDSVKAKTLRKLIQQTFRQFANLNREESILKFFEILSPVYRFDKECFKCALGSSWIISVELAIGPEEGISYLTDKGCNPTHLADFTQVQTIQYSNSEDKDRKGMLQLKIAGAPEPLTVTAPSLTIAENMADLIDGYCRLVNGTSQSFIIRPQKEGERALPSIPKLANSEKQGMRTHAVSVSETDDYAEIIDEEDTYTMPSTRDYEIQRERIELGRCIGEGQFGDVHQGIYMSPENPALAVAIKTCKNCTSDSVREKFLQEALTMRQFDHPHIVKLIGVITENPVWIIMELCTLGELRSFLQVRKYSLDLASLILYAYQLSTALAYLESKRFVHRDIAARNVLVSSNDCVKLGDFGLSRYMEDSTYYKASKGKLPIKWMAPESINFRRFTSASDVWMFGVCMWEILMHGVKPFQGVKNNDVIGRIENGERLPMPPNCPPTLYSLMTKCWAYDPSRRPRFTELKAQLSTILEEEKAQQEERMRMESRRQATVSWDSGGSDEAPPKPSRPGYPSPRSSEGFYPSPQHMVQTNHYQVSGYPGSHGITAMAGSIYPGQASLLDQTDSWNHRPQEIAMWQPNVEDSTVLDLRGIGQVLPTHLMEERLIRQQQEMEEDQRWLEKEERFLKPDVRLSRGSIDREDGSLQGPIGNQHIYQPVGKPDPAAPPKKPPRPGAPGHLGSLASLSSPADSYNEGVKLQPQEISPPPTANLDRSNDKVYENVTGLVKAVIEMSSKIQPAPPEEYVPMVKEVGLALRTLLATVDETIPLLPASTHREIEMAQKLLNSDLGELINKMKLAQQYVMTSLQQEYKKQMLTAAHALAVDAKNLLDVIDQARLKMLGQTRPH

[14] = system: Fibrinogen (Alexa647-labelled); test: Alexa647-fibrinogen binding to printed small molecules – biochemical, small-molecule microarray, 635/667 nm fluorescence, artefact control for SMM control-protein annotation, profiling panel (AID 1131); settings: fibrinogen-A647 binding fluorescence, higher = more signal;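 note: z-score merges 667 nm fluorescence with per-spot signal-to-noise over triplicate slides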
[15] = target: Follistatin (Homo sapiens) (UniProt P19883); test: FST protein binding to printed compounds – biochemical, small-molecule microarray, 635/667 nm fluorescence, primary screen (AID 1132); settings: 635 nm fluorescence, higher = more signal
Sequence of Follistatin (Homo sapiens) (P19883 whole entry, looked up): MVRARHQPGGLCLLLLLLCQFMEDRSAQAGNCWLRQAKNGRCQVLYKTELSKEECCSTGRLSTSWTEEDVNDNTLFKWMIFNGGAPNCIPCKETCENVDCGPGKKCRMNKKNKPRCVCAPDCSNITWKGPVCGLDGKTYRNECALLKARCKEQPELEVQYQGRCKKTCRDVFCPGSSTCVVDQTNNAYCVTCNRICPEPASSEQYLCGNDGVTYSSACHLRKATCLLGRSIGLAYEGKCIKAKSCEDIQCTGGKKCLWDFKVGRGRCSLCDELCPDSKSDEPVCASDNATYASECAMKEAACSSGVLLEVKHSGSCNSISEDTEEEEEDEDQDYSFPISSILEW

[16] = target: Fibroblast growth factor 2 (Homo sapiens) (UniProt P09038); test: basic fibroblast growth factor binding to printed compounds – biochemical, small-molecule microarray, 635/667 nm fluorescence, primary screen (AID 1133); settings: FGF2, fluorescence 635/667, higher = more signal
Sequence of Fibroblast growth factor 2 (Homo sapiens) (P09038 whole entry, looked up): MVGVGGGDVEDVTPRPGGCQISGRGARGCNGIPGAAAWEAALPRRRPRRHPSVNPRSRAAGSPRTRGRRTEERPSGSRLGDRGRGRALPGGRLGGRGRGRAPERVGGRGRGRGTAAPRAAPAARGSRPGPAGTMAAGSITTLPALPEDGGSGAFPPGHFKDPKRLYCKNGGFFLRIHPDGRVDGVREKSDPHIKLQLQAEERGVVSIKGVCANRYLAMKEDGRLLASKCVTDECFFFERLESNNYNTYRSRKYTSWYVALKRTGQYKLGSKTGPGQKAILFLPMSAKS

[17] = JC-1 mitochondrial potential readout, lung cancer cells – cell-based, A549, JC-1 fluorescence, basal, 24 h, 100 nL, profiling panel (AID 1138); settings: higher = more signal;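 note: A549 lung adenocarcinoma cells under basal conditions with no added stimulus; test concentration not given here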
[18] = system: Lefty1; test: Lefty1 protein binding to printed compounds – biochemical, small-molecule microarray, 635/667 nm fluorescence, primary screen (AID 1139); settings: fluorescence 635/667, higher = more signal
[19] = system: wheat germ agglutinin (Triticum aestivum), Alexa647-labelled; test: Alexa647-WGA lectin binding to printed small molecules – biochemical, small-molecule microarray, 635/667 nm fluorescence, artefact control for SMM control-protein annotation, profiling panel (AID 1140); settings: WGA-A647 binding, 635 nm fluorescence, higher = more signal;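 note: score merges 667 nm feature emission with signal to noise over triplicate slides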
[20] = target: Luciferin 4-monooxygenase (Photinus pyralis) (UniProt P08659); test: inhibition of purified Photinus pyralis luciferase – biochemical, luminescence, purified enzyme, 2006 set, primary screen (AID 1141); settings: purified firefly luciferase, SteadyGlo luminescence, 30 min; higher = more signal, called active from +8 up or from −8 down;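 note: cell-free assay with purified firefly luciferase at 100 ng per well in PBS; test concentration not given here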
Sequence of Luciferin 4-monooxygenase (Photinus pyralis) (P08659 whole entry, looked up): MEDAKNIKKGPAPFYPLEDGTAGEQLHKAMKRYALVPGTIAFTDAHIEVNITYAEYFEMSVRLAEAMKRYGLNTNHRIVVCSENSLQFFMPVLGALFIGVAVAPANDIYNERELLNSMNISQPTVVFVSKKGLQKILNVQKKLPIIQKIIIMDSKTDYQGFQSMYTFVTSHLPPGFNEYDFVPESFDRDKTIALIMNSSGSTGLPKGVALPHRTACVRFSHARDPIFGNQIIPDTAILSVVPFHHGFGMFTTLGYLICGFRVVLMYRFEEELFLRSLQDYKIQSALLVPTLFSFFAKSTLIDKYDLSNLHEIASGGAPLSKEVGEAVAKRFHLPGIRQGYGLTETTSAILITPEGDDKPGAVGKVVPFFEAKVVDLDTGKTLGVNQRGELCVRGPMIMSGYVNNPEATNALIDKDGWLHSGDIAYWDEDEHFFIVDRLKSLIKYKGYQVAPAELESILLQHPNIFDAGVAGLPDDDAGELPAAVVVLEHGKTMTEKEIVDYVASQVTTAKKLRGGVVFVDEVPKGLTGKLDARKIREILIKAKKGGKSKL

SMILES: NC(N)=NCCCn1cc(CNC(=O)[C@@H](N)Cc2ccccc2)nn1
- composite z-score [1]: 0.0958
- composite Z-score [2]: 0.79 (inactive)
- composite z-score [3]: 0.0126
- composite z-score [4]: -0.0279
- composite z-score [5]: 0.948
- composite z-score [6]: 0.96
- composite z-score [7]: 0.155
- composite z-score [8]: -0.103
- composite z-score [9]: 0.57
- composite z-score [10]: -0.739
- composite z-score [11]: 0.499
- composite z-score [12]: -0.505
- composite z-score [13]: -0.242
- composite z-score [14]: -0.845
- composite z-score [15]: 1.42
- composite z-score [16]: 0.943
- z-score [17]: -0.55
- composite z-score [18]: 1.05
- composite z-score [19]: 0.465
- z-score [20]: 0.36 (inactive)

SMILES: COC(=O)[C@@]1(Cc2ccccc2)[C@H]2c3cc(C(=O)N(C)C)n(CCc4ccc(O)c(OC)c4)c3C[C@H]2CN1C(=O)c1ccccc1
- composite z-score [1]: 0.374
- composite Z-score [2]: -0.372 (inactive)
- composite z-score [3]: 0.742
- composite z-score [4]: 0.401
- composite z-score [5]: 0.126
- composite z-score [6]: 0.316
- composite z-score [7]: 0.638
- composite z-score [8]: 0.169
- composite z-score [9]: 0.314
- composite z-score [10]: 0.151
- composite z-score [11]: 0.964
- composite z-score [12]: 0.88
- composite z-score [13]: 0.0098
- composite z-score [14]: 0.814
- composite z-score [15]: 0.168
- composite z-score [16]: 0.273
- z-score [17]: 0.153
- composite z-score [18]: 0.0511
- composite z-score [19]: 0.0048
- z-score [20]: 0.554 (inactive)

SMILES: COCCOC(=O)N1C(=O)[C@@]2(c3cc(C#Cc4ccc(OC)cc4)ccc31)[C@H](C(=O)Nc1nc3ccccc3s1)[C@H]1C(=O)O[C@H](c3ccccc3)[C@H](c3ccccc3)N1[C@@H]2c1ccc(OCCO)cc1
- composite z-score [1]: -0.0497
- composite Z-score [2]: 0.308 (inactive)
- composite z-score [3]: 0.0493
- composite z-score [4]: -0.0539
- composite z-score [5]: 0.458
- composite z-score [6]: 0.757
- composite z-score [7]: -0.38
- composite z-score [8]: 1.31
- composite z-score [9]: 0.68
- composite z-score [10]: 1.16
- composite z-score [11]: 1.14
- composite z-score [12]: 1.12
- composite z-score [13]: 0.168
- composite z-score [14]: 0.809
- composite z-score [15]: 1.17
- composite z-score [16]: 1.28
- z-score [17]: -2.19
- composite z-score [18]: 0.87
- composite z-score [19]: 0.494
- z-score [20]: -3.71 (inactive)

SMILES: C=C(COC)/C(=C/C[C@H](OC(=O)c1ccncc1)c1ccccc1OCCO)c1cnc2ccccc2c1
- composite z-score [1]: 0.609
- composite Z-score [2]: 0.431 (inactive)
- composite z-score [3]: 0.0964
- composite z-score [4]: -0.102
- composite z-score [5]: 0.881
- composite z-score [6]: 2.07
- composite z-score [7]: 0.118
- composite z-score [8]: 1.29
- composite z-score [9]: 0.951
- composite z-score [10]: 1.03
- composite z-score [11]: 0.717
- composite z-score [12]: 1.23
- composite z-score [13]: 0.241
- composite z-score [14]: 1.01
- composite z-score [15]: 1.4
- composite z-score [16]: 1.35
- z-score [17]: 0.662
- composite z-score [18]: 1.5
- composite z-score [19]: 1.04
- z-score [20]: -0.212 (inactive)

SMILES: C=C(/C(=C/C[C@H](OC(C)=O)c1ccccc1OCCO)c1cc(C(=O)OC)ccc1OC)C(C)C
- composite z-score [1]: 0.469
- composite Z-score [2]: -0.0127 (inactive)
- composite z-score [3]: -0.0782
- composite z-score [4]: -0.173
- composite z-score [5]: 0.491
- composite z-score [6]: 1.26
- composite z-score [7]: -0.0654
- composite z-score [8]: 0.527
- composite z-score [9]: -0.152
- composite z-score [10]: 0.548
- composite z-score [11]: 2.68
- composite z-score [12]: 0.278
- composite z-score [13]: -0.164
- composite z-score [14]: 0.0823
- composite z-score [15]: 0.494
- composite z-score [16]: 0.428
- z-score [17]: -0.139
- composite z-score [18]: 0.501
- composite z-score [19]: 0.151
- z-score [20]: -0.475 (inactive)

SMILES: O=C1NC(=O)C2C1C=CC(C(O)c1c(F)cccc1Cl)N2Nc1ccc(Cl)cc1Cl (stereo not given)
- composite z-score [1]: 1.04
- composite Z-score [2]: 0.122 (inactive)
- composite z-score [3]: 0.525
- composite z-score [4]: 0.232
- composite z-score [5]: 0.599
- composite z-score [6]: 3.11
- composite z-score [7]: 1.12
- composite z-score [8]: 0.79
- composite z-score [9]: -0.879
- composite z-score [10]: 0.44
- composite z-score [11]: 1.23
- composite z-score [12]: 1.2
- composite z-score [13]: 1.6
- composite z-score [14]: 0.296
- composite z-score [15]: -0.0649
- composite z-score [16]: -0.891
- z-score [17]: -1.15
- composite z-score [18]: -0.507
- composite z-score [19]: 1.31
- z-score [20]: 0.231 (inactive)
